An excerpt weighted towards active compounds, which were near 3.5% of everything screened.
GPR151 activ: activates the human receptor GPR151. Q8TDV0. PathHunter beta-arrestin GPR151 cells, luminescence. activation, % at 11.2 µM. 1% of 650,000 active; in the data active means activation above about 4.9%;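 further: 0% = median of compound wells and 100% = cells with positive control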
MITF primary: inhibitors of human MITF. inhibition, % at 2.6 µM. AlphaScreen MITF homodimerization, bead proximity signal. 0.91% of 650,000 active; in the data active means inhibition above about 50%;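 further: 0% = vehicle wells with protein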
TEAD-YAP inh: TEAD-YAP interaction inhibition; inhibition, % at 9.12 µM; 1.4% of 640,000 active; HEK-TIYL cells, TEAD-Gal4/YAP UAS-luciferase luminescence; in the data active means inhibition above about 32%;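 further: 0% = median of test compound wells and 100% = reference inhibitor wells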
FBW7 act: activators of human E3 ligase FBW7; Q969H0; 0.13% of 650,000 active; AlphaScreen FBW7–phospho-cyclin E peptide binding, activator screen; normalized activity (activation), % at 26.1 µM; in the data active means normalized activity above about 1.9%;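 further: purified mutant Fbw7 with reduced substrate affinity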
Target sequence (Q969H0 whole entry, looked up): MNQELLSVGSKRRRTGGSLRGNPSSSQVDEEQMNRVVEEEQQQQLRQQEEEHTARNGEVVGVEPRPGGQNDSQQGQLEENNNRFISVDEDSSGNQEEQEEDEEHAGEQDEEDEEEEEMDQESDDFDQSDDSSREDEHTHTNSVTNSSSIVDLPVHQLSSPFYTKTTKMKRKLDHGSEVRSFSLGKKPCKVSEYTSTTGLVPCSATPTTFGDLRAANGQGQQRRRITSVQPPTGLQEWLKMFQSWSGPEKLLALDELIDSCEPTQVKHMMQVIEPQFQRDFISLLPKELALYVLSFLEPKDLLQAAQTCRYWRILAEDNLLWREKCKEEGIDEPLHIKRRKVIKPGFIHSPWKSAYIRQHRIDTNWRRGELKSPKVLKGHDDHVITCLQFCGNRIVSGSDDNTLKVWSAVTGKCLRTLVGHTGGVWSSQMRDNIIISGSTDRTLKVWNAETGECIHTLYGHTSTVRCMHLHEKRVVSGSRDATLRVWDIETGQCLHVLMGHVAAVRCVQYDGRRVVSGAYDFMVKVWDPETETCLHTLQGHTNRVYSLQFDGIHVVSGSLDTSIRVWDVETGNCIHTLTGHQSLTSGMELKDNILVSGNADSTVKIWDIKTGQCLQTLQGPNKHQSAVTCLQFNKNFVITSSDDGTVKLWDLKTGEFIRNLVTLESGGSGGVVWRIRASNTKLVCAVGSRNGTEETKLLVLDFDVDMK
Numbers without * were called inactive.

SMILES	GPR151 activ	MITF primary	TEAD-YAP inh	FBW7 act
COc1ccc(CCn2c(C)cc(C(=O)CCl)c2C)cc1	1	16	40*	0
Cc1cc(=O)[nH]c(N/N=C/c2cc(C)c(/C=N/Nc3nc(C)cc(=O)[nH]3)cc2C)n1	0	2	-2	0
CCOc1ccccc1OCC(=O)N/N=C/c1ccc(O)c([N+](=O)[O-])c1	0	0	55*	0
COc1ccc(-c2cc(Nc3cc(OC)c(OC)c(OC)c3)nc(N)n2)cc1	2	-17	41*	0
CCCN1CCN(c2ncnc3sc(C(=O)Nc4cccc(OC)c4)c(C)c23)CC1	-1	-1	-10	0
C/C(=N\NC(=S)NCCO)c1cccnc1	-1	-3	-10	0
CC1=CC(=O)C(N2CCC(Cc3ccccc3)CC2)=CC1=O	-2	60*	4	0
Cc1csc2n1c(C(=O)c1ccccc1)c(C)[n+]2-c1ccc(Br)cc1	-1	6	14	0
Cc1ccc(C(=O)Nc2noc3ccccc23)cc1	-5	5	76*	0
c1ccc(CC2CCN(c3ncnc4sccc34)CC2)cc1	3	1	34*	0
COC(=O)c1cc(NC(=O)Cn2ncc3c(=O)oc4ccc(C)cc4c32)cc(C(=O)OC)c1	-2	2	3	0
CCCNc1ccnc2c(-c3cccc(C(C)=O)c3)cnn12	-1	-19	-39	0
O=C(CN1C(=O)/C(=C\c2cccc(Cl)c2)Sc2ccccc21)NCc1cccnc1	0	6	-7	0
COc1cccc(/C=N\NC(=O)CNc2ccc(C)cc2)c1O	0	-24	-3	0
CC1=CCC(C(=O)O)C(C(=O)Nc2ccc(-c3nc4ccc(C)cc4s3)cc2)C1 (stereo unspecified)	-3	-12	59*	0
COc1ccc(Cl)cc1NC(=O)CN(c1ccccc1OC)S(=O)(=O)c1ccc(C)cc1	-1	16	3	0
CCOc1ccc(CN2CCC(C(=O)NC(C)(C)C)CC2)cc1	1	19	1	0
CCOC(=O)c1c(NC(=O)C2C3C=CC(C3)C2(C)C(=O)O)sc2c1CCCC2 (stereo unspecified)	2	60*	40*	-1
CCOc1ccc(C(=O)NCC(=O)OCC(=O)c2c(C)[nH]c3ccccc23)cc1	2	0	7	2.1*
O=C(c1cc(-c2cccs2)n(CC(=O)N2CCCc3ccccc32)n1)N1CCOCC1	0	-5	51*	0
O=CC12c3ccccc3C(c3ccccc31)C1C(=O)N(c3ccccc3)C(=O)C12 (stereo unspecified)	-1	6	19	0
C#CCOc1ccc(/C=C2\C(=O)ON=C2C)cc1OC	2	68*	-10	0
C=CCOC(=O)C1=C(C)Nc2nnnn2C1c1cccc(OC)c1 (stereo unspecified)	-1	12	50*	0
CNC(=O)c1ccccc1Nc1cc(Nc2ccc3c(c2)CC(=O)N3C)ncc1C(F)(F)F	-2	-3	65*	0
OCCC1CN(Cc2ccc3ccccc3n2)CCN1Cc1ccsc1 (stereo unspecified)	0	12	-6	0
SMILES	GPR151 activ	MITF primary	TEAD-YAP inh	FBW7 act
COc1ccccc1N1CCN(Cc2cc(Br)c(O)c3ncccc23)CC1	0	43	81*	-1
Cc1ccc(NC(=O)C(=O)NCC2CCCN2S(=O)(=O)c2ccc(C)cc2)cc1 (stereo unspecified)	-1	8	4	1
CN(Cc1cccc2ccccc12)c1ncnc(Cl)c1[N+](=O)[O-]	0	12	5	0
CCOc1ccc(-c2noc(CCC(=O)O)n2)cc1	0	-18	50*	0
CC(C)n1cnc2c(NCc3nc4ccccc4[nH]3)nc(NCc3cccnc3)nc21	-2	18	59*	0
NC(=O)c1ccccc1Nc1cc(Nc2ccc(-n3cnc(N4CCOCC4)n3)cc2)ncc1C(F)F	1	12	42*	0
COc1cccc(-c2nnc3n2N=C(c2ccc(O)c(O)c2)CS3)c1	0	6	58*	0
Oc1ccc(CCNc2nc(Nc3ccc4ncccc4c3)nc3c2ncn3-c2ccccc2)cc1	0	1	46*	0
Cc1cc(C(C)(C)C)cc(S(=O)(=O)Nc2ccc(C(=O)N3CCOCC3)cc2)c1C	0	6	-6	0
Cc1cc(N(C)C)nc(NCCNC(=O)C(C)(C)Oc2ccc(Cl)cc2)n1	-2	9	32*	1
Cc1c(C(=O)NCc2cccnc2)sc2ncnc(N3CCN(c4ccccn4)CC3)c12	0	5	35*	0
O=C(CCc1ccccc1)NCC1(c2ccc3c(c2)OCCO3)CCOCC1	0	19	5	1
CSc1sccc1/C=N/Nc1ccc([N+](=O)[O-])cc1	-1	11	-19	2.1*
O=C1CCCN1CCCNc1nc(Nc2ncccn2)nc2c1ncn2-c1ccsc1	1	-5	0	0
O=C(CSCc1ccccc1)NCc1ccc2c(c1)OCO2	1	13	10	0
CCc1cc(NCc2cccs2)n2nc3nc(C)cc(C)c3c2n1	0	-8	-3	0
C#CC(O)(c1ccc(OC)cc1OC)c1ccc(OC)cc1OC	-2	0	33*	0
C/C(=N\N1CCOCC1)c1c(C(F)(F)F)[nH]n(-c2nc3ccccc3s2)c1=O	-1	13	-1	1
Cc1c(Cc2ccccc2)c(N2CCN(C/C=C/c3ccccc3)CC2)n2c(nc3ccccc32)c1C#N	0	12	-9	0
O=C(CNc1ccncc1)c1c[nH]c2ccccc12	2	-12	83*	0
CCOC(=O)N1CCN(C(=O)C2CCN(Cc3cccc(OC)c3O)CC2)CC1	-1	55*	-6	0
OCCCNc1ncnc2sc(-c3ccccc3)cc12	1	-1	0	0
CCC1CCc2c(sc(NC(=O)Cc3ccc([N+](=O)[O-])cc3)c2C(N)=O)C1 (stereo unspecified)	-1	-2	8	0
CC(C)(C)c1ccc(C(=O)NCCOc2ccccc2)cc1	-2	2	36*	0
O=C(Cc1ccc(O)cc1)NNC(=S)Nc1cccc(F)c1	-2	0	2	0
SMILES	GPR151 activ	MITF primary	TEAD-YAP inh	FBW7 act
O=c1nc2s/c(=C\c3ccco3)c(=O)n2nc1Cc1ccc(F)cc1	0	70*	2	-2
COC(=O)c1cccc(NC(=O)COc2ccccc2Cl)c1	0	7	31	0
O=C(O)CCC(=O)N1N=C(c2ccccc2)CC1c1ccccc1 (stereo unspecified)	0	13	-7	1.9*
COc1ccc(NC(=O)COc2ccc(/C=N/n3c(C)nnc3C)cc2OC)cc1	1	9	-5	0
O=S(=O)(c1ccccc1F)N1CCOC(c2ccccc2)C1 (stereo unspecified)	4	12	-2	0
COc1ccc(OCC(O)Cn2c(C)nc3ccccc32)cc1 (stereo unspecified)	2	3	44*	0
CC(C)n1cnc2c(NCc3nc4ccccc4[nH]3)nc(N3CCOCC3)nc21	-1	-2	79*	0

Screening data from PubChem BioAssay.
